The supplement of paper PMC10849652
About 7,900 targets were measured; listed, in parts, are those with a hit and a random draw of the rest. About 0.6% of all pairs of compound and target were hits.

Columns and labels:
Assay in all cases: log2 fold change, soluble protein after heating vs DMSO (PISA); higher = thermal stabilisation; K562 cells, 10 uM, 30 min; active = over 0.2 and 3.5 SD of the protein, either way, in both replicates (recomputed)
[1] = compound: CC[C@@H]1C(=O)N(C)c2cnc(Nc3ccc(C(=O)NC4CCN(C)CC4)cc3OC)nc2N1C1CCCC1
How it was run: (§1)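 K562 cells at 2×10^6 cells/mL were given 10 μM compound for 30 min. Aliquots then went through 3 min of heating across 48°C-58°C, were pooled, and were extracted in PBS with 0.5% NP-40 at 4°C, and the supernatant after 21,000xg for 90 min was quantified by TMTpro 16plex LC-MS/MS with channel sums equalised. Thermal stability relative to control samples, from duplicates, is given as log2 fold change.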

[2] = compound: CC[C@@H]1C(=O)N(C)c2cnc(Nc3ccc(C(=O)N[C@H]4CC[C@H](N5CCN(CC6CC6)CC5)CC4)cc3OC)nc2N1C(C)C [volasertib]
How it was run: as §1

[3] = compound: CC[C@H](C)N1C=C(C2=C(C=C(C=C21)C3=CN=C(C=C3)N4CCNCC4)C(=O)NCC5=C(C=C(NC5=O)C)C)C
How it was run: as §1

[4] = compound: CC[C@H](C)[C@@H](C(=O)N[C@@H]([C@@H](C)O)C(=O)N[C@@H](CC(C)C)C(=O)[C@]1(CO1)C)NC(=O)[C@H]([C@@H](C)CC)N(C)C(=O)C [epoxomicin]
How it was run: as §1

[5] = compound: CCn1c(C(=O)N(C2CC2)C2CC2)cc2c3c(ncn3C)c(Nc3cc(C)n(C)n3)nc21
How it was run: as §1

[6] = compound: CCn1cc(-c2ccnc3[nH]c(-c4cccc(CN(C)C)c4)cc23)c(-c2ccc(NC(=O)N(C)C)cc2)n1
How it was run: as §1

[7] = compound: CN(C)CC(=O)Nc1ccc2[nH]c(=O)c3ccccc3c2c1
How it was run: as §1

[8] = compound: CN(CCOC1=CC=C(C=C1)C[C@H]2C(=O)NC(=O)S2)C3=CC=CC=N3 (racemic) [rosiglitazone]
How it was run: as §1

[9] = compound: CN1C2=C(C3=C1C(=O)N(N=C3)CC4=CC(=CC=C4)N)SC(=C2)S(=O)C
How it was run: as §1

[10] = compound: CN1CCC(CNc2ccc3ncc(-c4cccc(OC(F)(F)F)c4)n3n2)CC1
How it was run: as §1

[11] = compound: CN1CCN(CCOc2cc(OC3CCOCC3)c3c(Nc4c(Cl)ccc5c4OCO5)ncnc3c2)CC1 [saracatinib]
How it was run: as §1

[12] = compound: CN1CCN(c2nc(C3=C(c4c[nH]c5ccccc45)C(=O)NC3=O)c3ccccc3n2)CC1 [sotrastaurin]
How it was run: as §1

[13] = compound: CN1CC[C@H](c2c(O)cc(O)c3c(=O)cc(-c4ccccc4Cl)oc23)[C@H](O)C1 [alvocidib]
How it was run: as §1

[14] = compound: CN1CCc2c(c3ccccc3n2Cc2ccc(C(=O)NO)cc2)C1 [Tubastatin A]
How it was run: as §1

[15] = compound: CNC(=O)C1=CC=CC=C1NC2=NC(=NC=C2Cl)NC3=C(C=C(C=C3)N4CCOCC4)OC
How it was run: as §1

[16] = compound: CNC(=O)c1ccc(Nc2ncc(C(F)(F)F)c(NCc3nccnc3N(C)S(C)(=O)=O)n2)cc1 [defactinib]
How it was run: as §1

[17] = compound: CNCc1ccc(-c2[nH]c3cc(F)cc4c3c2CCNC4=O)cc1 [rucaparib]
How it was run: as §1

[18] = compound: CNc1nc(-c2ccc3c(N)n[nH]c3c2)cc(N2C[C@@H](C(=O)NC3CCCCC3)CC[C@H]2C)n1
How it was run: as §1

[19] = compound: COC(=O)N[C@@H](C)CNc1nccc(-c2cn(C(C)C)nc2-c2cc(Cl)cc(NS(C)(=O)=O)c2F)n1 [encorafenib]
How it was run: as §1

[20] = compound: COC(=O)[C@H](CCSC)NC(=O)C1=C(C=C(C=C1)NC[C@H](CS)N)C2=CC=CC=C2
How it was run: as §1

Measured: log2 fold change

MTMR14 (UniProt Q8NCE2)
Sequence of UniProt Q8NCE2 (Q8NCE2 whole entry, looked up): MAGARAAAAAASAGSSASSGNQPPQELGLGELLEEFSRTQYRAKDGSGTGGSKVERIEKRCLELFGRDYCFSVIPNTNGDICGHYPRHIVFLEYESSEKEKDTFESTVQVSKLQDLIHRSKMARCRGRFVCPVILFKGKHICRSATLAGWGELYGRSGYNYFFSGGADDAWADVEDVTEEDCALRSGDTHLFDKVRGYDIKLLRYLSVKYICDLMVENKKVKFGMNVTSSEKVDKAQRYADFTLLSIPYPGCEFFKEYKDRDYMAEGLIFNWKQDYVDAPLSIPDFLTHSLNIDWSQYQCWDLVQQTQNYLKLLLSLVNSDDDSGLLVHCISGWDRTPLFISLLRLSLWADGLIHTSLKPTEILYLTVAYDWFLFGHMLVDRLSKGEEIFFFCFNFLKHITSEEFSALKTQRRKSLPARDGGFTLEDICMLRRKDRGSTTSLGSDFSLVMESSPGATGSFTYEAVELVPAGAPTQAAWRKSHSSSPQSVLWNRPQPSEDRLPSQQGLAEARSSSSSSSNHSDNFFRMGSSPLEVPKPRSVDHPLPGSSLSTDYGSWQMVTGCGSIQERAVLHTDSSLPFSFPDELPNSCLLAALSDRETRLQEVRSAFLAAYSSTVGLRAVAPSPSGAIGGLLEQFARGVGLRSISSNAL
inactive: [1] -0.194 | [3] 0.037 | [4] 0.019 | [5] 0.009 | [6] -0.056 | [7] 0.001 | [8] 0.026 | [9] 0.022 | [10] -0.039 | [11] -0.037 | [12] -0.042 | [13] -0.059 | [14] 0 | [15] 0.008 | [16] -0.058 | [17] -0.017 | [18] -0.064 | [19] -0.026 | [20] 0.038
active: [2] -0.622

MSH2 (UniProt P43246)
Sequence of UniProt P43246 (P43246 whole entry, looked up): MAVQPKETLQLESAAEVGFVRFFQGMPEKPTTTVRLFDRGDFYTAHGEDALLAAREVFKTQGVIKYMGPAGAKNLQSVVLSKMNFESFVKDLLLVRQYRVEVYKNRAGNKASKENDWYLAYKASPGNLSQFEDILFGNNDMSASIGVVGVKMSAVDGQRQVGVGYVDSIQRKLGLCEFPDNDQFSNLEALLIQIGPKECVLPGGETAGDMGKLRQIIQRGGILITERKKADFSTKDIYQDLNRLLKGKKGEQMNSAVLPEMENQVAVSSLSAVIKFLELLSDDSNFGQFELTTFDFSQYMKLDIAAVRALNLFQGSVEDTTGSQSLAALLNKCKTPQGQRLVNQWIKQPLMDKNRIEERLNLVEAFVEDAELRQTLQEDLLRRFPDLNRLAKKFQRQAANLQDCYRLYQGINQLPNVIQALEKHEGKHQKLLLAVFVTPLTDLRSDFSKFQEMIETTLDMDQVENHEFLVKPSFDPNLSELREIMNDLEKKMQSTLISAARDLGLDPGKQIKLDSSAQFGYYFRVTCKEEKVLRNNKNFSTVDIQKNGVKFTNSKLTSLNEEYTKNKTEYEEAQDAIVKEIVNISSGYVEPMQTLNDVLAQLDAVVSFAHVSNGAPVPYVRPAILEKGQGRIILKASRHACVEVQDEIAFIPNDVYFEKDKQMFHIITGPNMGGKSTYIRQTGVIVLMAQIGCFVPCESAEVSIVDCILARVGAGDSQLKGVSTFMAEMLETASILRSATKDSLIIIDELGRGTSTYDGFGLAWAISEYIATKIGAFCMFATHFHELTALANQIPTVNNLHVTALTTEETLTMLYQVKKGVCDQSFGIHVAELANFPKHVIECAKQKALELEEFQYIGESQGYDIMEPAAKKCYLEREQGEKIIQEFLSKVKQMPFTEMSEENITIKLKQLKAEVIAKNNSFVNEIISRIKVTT
inactive: [1] -0.103 | [2] -0.173 | [3] 0.039 | [4] 0.066 | [5] -0.034 | [6] 0.036 | [7] 0.059 | [8] 0.046 | [9] -0.019 | [10] -0.067 | [11] -0.006 | [12] -0.072 | [13] -0.111 | [14] 0.041 | [15] 0.065 | [16] -0.153 | [17] -0.06 | [18] 0.031 | [19] 0.062 | [20] -0.037

MND1 (UniProt Q9BWT6)
Sequence of UniProt Q9BWT6 (Q9BWT6 whole entry, looked up): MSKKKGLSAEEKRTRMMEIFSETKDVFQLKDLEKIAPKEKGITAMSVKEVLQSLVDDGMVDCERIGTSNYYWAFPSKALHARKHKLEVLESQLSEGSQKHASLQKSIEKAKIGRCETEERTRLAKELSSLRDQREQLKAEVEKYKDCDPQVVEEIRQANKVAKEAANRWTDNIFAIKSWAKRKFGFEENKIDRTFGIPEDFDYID
inactive: [1] -0.081 | [2] -0.175 | [3] -0.036 | [4] 0.049 | [5] 0.045 | [6] -0.076 | [7] -0.015 | [8] -0.008 | [9] 0.04 | [11] 0.006 | [12] 0.036 | [13] 0.011 | [14] -0.006 | [15] -0.029 | [16] -0.021 | [17] 0.05 | [18] -0.059 | [19] -0.15 | [20] 0.023
active: [10] -0.468

NUDCD2 (UniProt Q8WVJ2)
active: [2] -0.566
inactive: [1] -0.177 | [3] 0.056 | [4] -0.098 | [5] -0.042 | [6] 0.021 | [7] 0.081 | [8] 0.093 | [9] 0.023 | [10] -0.291 | [11] -0.115 | [12] -0.123 | [13] -0.139 | [14] 0.051 | [15] 0.002 | [16] -0.256 | [17] -0.053 | [18] 0 | [19] 0.048 | [20] 0

NCOR1 (UniProt O75376)
inactive: [1] -0.034 | [2] -0.021 | [3] 0.142 | [4] 0.07 | [5] -0.066 | [6] 0.046 | [7] 0.048 | [8] 0.044 | [9] 0.033 | [10] -0.045 | [11] 0.074 | [12] -0.094 | [13] -0.179 | [14] -0.009 | [15] -0.041 | [16] -0.113 | [17] 0.012 | [18] -0.02 | [19] 0 | [20] 0.007

MRPS18B (UniProt Q9Y676)
inactive: [1] 0.028 | [2] -0.039 | [3] 0.09 | [4] 0.042 | [5] -0.075 | [6] -0.021 | [7] 0.041 | [8] -0.069 | [9] -0.01 | [10] -0.087 | [11] -0.038 | [12] 0.082 | [13] -0.059 | [14] 0.125 | [15] 0.007 | [16] -0.016 | [17] 0.065 | [18] 0.225 | [19] 0.034 | [20] -0.027

OGFR (UniProt Q9NZT2)
inactive: [1] 0.026 | [2] -0.103 | [3] 0.167 | [4] -0.076 | [5] 0.018 | [6] -0.041 | [7] 0.142 | [8] 0.007 | [9] -0.027 | [10] -0.134 | [11] -0.044 | [12] -0.146 | [13] -0.04 | [14] 0.089 | [15] -0.028 | [16] -0.094 | [17] 0.132 | [18] 0.009 | [19] 0.031 | [20] -0.154

NEMP1 (UniProt O14524)
Sequence of UniProt O14524 (O14524 whole entry, looked up): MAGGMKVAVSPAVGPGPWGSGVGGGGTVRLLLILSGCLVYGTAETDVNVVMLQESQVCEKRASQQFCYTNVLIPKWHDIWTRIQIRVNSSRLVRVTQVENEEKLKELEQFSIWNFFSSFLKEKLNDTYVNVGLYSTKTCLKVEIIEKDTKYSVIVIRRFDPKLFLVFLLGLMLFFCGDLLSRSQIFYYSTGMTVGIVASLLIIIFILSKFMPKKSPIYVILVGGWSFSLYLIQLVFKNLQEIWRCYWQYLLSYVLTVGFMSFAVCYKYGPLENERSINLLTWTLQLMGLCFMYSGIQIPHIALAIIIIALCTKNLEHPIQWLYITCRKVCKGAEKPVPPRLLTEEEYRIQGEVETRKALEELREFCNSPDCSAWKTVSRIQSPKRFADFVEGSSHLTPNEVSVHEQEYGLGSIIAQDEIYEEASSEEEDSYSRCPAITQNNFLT
inactive: [1] 0.007 | [2] -0.128 | [3] -0.023 | [4] 0.015 | [5] 0.08 | [6] 0.018 | [7] -0.003 | [8] 0.048 | [9] 0.01 | [10] -0.106 | [11] -0.001 | [12] -0.012 | [13] -0.015 | [14] -0.002 | [15] -0.111 | [16] 0.021 | [17] 0.026 | [18] -0.045 | [19] -0.039 | [20] 0.053

MPHOSPH10 (UniProt O00566)
inactive: [1] 0.099 | [2] -0.155 | [3] 0.084 | [4] -0.26 | [5] -0.028 | [6] 0.182 | [7] -0.012 | [8] 0.089 | [9] 0.314 | [10] 0.133 | [11] -0.123 | [12] -0.061 | [13] 0.086 | [14] 0.098 | [15] -0.023 | [16] 0.11 | [17] 0.229 | [18] -0.081 | [19] 0.214 | [20] 0.045

NCAPG (UniProt Q9BPX3)
Sequence of UniProt Q9BPX3 (Q9BPX3 whole entry, looked up): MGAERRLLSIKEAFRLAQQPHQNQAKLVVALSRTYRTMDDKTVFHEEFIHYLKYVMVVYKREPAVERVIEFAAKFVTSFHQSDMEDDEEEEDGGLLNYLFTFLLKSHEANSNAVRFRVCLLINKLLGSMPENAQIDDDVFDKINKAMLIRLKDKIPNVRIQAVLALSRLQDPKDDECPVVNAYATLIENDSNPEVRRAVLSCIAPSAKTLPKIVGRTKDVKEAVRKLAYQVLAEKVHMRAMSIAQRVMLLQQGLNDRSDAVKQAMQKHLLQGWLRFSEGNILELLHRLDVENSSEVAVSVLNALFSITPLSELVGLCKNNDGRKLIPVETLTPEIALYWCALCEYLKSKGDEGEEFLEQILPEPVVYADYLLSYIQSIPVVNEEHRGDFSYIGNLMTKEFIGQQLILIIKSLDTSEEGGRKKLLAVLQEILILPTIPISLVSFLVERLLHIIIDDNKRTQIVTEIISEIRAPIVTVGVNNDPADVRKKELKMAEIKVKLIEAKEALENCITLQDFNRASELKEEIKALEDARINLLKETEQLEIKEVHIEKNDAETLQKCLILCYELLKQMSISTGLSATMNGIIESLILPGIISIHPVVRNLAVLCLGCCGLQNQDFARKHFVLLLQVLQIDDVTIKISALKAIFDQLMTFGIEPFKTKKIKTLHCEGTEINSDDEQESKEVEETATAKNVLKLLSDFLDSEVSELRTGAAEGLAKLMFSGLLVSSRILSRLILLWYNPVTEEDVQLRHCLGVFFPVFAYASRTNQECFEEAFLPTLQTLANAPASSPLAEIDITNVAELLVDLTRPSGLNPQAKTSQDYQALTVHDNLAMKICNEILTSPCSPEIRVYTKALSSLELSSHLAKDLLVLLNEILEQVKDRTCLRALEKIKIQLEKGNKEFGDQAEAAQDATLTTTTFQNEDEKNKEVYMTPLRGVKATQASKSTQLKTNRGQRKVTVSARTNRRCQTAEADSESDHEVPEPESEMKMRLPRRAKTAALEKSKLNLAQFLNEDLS
inactive: [1] -0.105 | [3] 0.059 | [4] 0.023 | [5] -0.002 | [6] 0.003 | [7] 0.04 | [8] 0.066 | [9] 0.004 | [10] 0.092 | [11] -0.077 | [12] -0.122 | [13] -0.053 | [14] 0.026 | [15] 0.106 | [16] -0.067 | [17] 0.078 | [18] -0.004 | [19] 0.093 | [20] -0.039
active: [2] -0.506

NUDT21 (UniProt O43809)
inactive: [1] 0.036 | [2] 0.074 | [3] -0.033 | [4] -0.107 | [5] -0.02 | [6] 0.038 | [7] -0.041 | [8] -0.028 | [9] -0.013 | [10] 0.064 | [11] 0.028 | [12] 0.024 | [13] -0.017 | [14] 0.01 | [15] -0.166 | [16] 0.045 | [17] 0.004 | [18] -0.025 | [19] -0.015 | [20] -0.034

MORC3 (UniProt Q14149)
Sequence of UniProt Q14149 (Q14149 whole entry, looked up): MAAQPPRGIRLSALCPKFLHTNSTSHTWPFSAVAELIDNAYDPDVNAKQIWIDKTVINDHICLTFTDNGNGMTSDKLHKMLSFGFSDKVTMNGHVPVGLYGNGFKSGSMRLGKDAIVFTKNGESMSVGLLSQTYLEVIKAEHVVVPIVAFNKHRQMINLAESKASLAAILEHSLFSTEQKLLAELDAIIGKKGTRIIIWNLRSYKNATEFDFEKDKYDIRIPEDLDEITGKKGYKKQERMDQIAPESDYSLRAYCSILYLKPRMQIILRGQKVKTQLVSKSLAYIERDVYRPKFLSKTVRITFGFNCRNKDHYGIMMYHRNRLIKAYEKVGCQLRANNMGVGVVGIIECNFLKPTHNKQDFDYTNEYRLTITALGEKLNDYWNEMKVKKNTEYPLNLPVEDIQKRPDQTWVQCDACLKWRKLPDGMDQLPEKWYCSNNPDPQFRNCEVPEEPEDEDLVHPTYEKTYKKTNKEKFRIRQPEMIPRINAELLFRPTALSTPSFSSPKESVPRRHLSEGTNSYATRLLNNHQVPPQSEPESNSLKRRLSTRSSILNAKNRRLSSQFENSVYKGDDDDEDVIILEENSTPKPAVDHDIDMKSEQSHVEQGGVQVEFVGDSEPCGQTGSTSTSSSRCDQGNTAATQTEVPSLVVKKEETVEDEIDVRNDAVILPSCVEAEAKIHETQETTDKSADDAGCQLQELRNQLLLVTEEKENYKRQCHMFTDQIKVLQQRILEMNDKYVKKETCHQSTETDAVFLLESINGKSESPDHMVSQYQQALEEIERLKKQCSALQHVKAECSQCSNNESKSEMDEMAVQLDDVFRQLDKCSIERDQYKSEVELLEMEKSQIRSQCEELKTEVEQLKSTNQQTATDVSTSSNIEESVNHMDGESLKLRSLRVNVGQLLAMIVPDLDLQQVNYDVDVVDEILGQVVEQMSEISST
inactive: [1] -0.141 | [3] 0.086 | [4] 0.125 | [5] -0.02 | [6] -0.027 | [7] 0.071 | [8] 0.084 | [9] -0.058 | [10] -0.017 | [11] 0 | [12] -0.141 | [13] -0.08 | [14] -0.247 | [15] 0.249 | [16] -0.184 | [17] 0.044 | [18] -0.02 | [19] 0.076 | [20] -0.048
active: [2] -0.509

NFATC2IP (UniProt Q8NCF5)
active: [2] -0.278
inactive: [1] -0.09 | [3] 0.069 | [4] -0.052 | [5] 0.022 | [6] 0.038 | [7] 0.048 | [8] 0.041 | [9] -0.008 | [10] -0.103 | [11] 0.065 | [12] -0.033 | [13] -0.107 | [14] 0.012 | [15] 0.067 | [16] -0.122 | [17] 0 | [18] 0.005 | [19] 0.075 | [20] -0.017

NOP2 isoform 4 (UniProt P46087)
Sequence of UniProt P46087 (P46087 whole entry, looked up): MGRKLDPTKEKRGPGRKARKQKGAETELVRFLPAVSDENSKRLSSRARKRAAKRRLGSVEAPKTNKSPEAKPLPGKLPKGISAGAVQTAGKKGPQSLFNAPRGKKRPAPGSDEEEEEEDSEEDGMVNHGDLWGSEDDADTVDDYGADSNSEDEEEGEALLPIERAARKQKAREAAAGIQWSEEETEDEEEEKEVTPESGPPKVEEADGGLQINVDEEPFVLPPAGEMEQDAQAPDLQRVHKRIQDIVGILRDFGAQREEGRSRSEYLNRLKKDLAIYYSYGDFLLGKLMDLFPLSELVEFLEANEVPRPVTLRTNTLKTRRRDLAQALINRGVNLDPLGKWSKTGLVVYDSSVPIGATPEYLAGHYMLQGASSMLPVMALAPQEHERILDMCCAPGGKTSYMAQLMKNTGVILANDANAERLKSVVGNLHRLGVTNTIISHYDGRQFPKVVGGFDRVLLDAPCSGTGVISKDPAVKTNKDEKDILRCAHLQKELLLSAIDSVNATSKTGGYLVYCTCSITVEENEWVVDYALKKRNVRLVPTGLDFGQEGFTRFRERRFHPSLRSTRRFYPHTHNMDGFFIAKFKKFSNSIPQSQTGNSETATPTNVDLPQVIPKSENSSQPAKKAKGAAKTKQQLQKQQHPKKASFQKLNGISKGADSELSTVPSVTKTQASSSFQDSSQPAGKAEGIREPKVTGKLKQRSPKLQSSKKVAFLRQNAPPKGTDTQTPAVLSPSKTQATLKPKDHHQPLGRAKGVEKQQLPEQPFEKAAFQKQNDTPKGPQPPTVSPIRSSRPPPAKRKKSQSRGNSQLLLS
active: [16] 1.26
inactive: [1] 0.196 | [2] 0.348 | [3] -0.03 | [4] -0.328 | [5] -0.098 | [6] 0.364 | [7] -0.346 | [8] -0.056 | [9] 0.546 | [10] 0.494 | [11] -0.09 | [12] -0.007 | [13] 0.574 | [14] 0.079 | [15] 0.064 | [17] 0.673 | [18] 0.115 | [19] 0.238 | [20] -0.024

PAAF1 (UniProt Q9BRP4)
inactive: [1] 0.006 | [2] -0.034 | [3] -0.021 | [5] 0.005 | [6] -0.051 | [7] -0.009 | [8] 0.039 | [9] -0.07 | [10] -0.039 | [11] 0.056 | [12] 0.016 | [13] -0.075 | [14] -0.008 | [15] -0.006 | [16] -0.034 | [17] 0.012 | [18] -0.008 | [19] -0.004 | [20] 0.004
active: [4] -0.275
